# Records with an inconclusive call do not appear. Values without a mark were called inactive. Active and inactive are the calls of the source. Calls follow the shape of the dose curve; as a rule, active = well fitted cell-killing curve with a large enough effect in the repeat runs; inconclusive = weak or mixed curves, or effect the other way; inactive = no such curve, though single readings can be large or run the other way. Residues, ends and D or L forms follow the SMILES beside them.
# Assay: qHTS assay to identify small molecule agonists of the vitamin D receptor (VDR) signaling pathway - cell viability counter screen (AID 743224); also: nearly all actives have a fitted effect of over 50% in size
# Settings: VDR-bla HEK293T viability, CellTiter-Glo luminescence, 16 h; series mostly up to 62.6 µM; activity change, negative = cytotoxicity: at the top concentration
# Excerpt: U.S. Tox21 Program National Center for Advancing Translational Sciences [NCATS] NIH Chemical Genomics Center [NCGC] U.S. Environmental Protection Agency [EPA] National Institutes of Environmental Health Sciences [NIEHS] National Toxicology Program [NTP] U.S. Food and Drug Administration [FDA] Tox21 Assay Overview: The vitamin D receptor (VDR), a member of nuclear hormone receptor superfamily, plays a critical role in calcium homeostasis and bone metabolism. It is also involved in cell differentiation and growth, and thrombogenicity. […] The cytotoxicity of the Tox21 compound library against the VDR-bla cell line was tested in parallel by measuring the cell viability using CellTiter-Glo assay (Promega, Madison, WI) in the same wells.
# Tox21 Assay Protocol Summary: VDR-bla cells were dispensed at 2,000 cells/6 uL/well into black wall/clear-bottom 1536-well plates using a Multidrop Combi (Thermo Fisher Scientific, Waltham, MA) dispenser. After the assay plates were incubated at a 37C and 5% CO2 for 4 h, 23 nL of compounds dissolved in DMSO, positive controls or DMSO only was transferred to the assay plate by a Pintool station (Kalypsys, San Diego, CA). The plates were incubated at 37C and 5% CO2 for 16 h. After 1 uL of LiveBLAzerTM B/G FRET substrate was added using a Bioraptr Flying Reagent Dispenser (FRD) workstation (Beckman Coulter, Indianapolis, IN, USA), the plates were incubated at room temperature for 2 h, and fluorescence intensity was measured by an Envision plate reader (PerkinElmer, Shelton, CT). For cell viability readout that measures cytotoxicity, 3 ul/well of CellTiter-Glo reagent was added into the assay plates using a FRD. After 30 min incubation at room temperature, the luminescence intensity in the plates was measured using a ViewLux (PerkinElmer) plate reader.
# % is scaled to controls: 0 for no effect and ±100 for the full control effect.
SMILES,outcome,"activity change, negative = cytotoxicity [%]"
CC1(C)[C@@H]2CC[C@@]1(C)C(=O)C2,inactive,
Oc1ccc(/C=C/c2cc(O)cc(O)c2)cc1,inactive,
Cc1ccc(S(=O)(=O)NC(=O)NN2CCCCCC2)cc1,inactive,
NNC(=O)c1ccncc1,inactive,
O=C(O)/C=C\C(=O)O,inactive,
O=c1cc[nH]c(=S)[nH]1,inactive,
O=C(O)c1[nH]n(-c2ccc(S(=O)(=O)O)cc2)c(=O)c1N=Nc1ccc(S(=O)(=O)O)cc1,inactive,
NC(N)=NC(=O)c1nc(Cl)c(N)nc1N,inactive,
CCCCC(CC)COC(=O)/C=C/c1ccc(OC)cc1 (stereo not given),inactive,
O=C1CN(/N=C/c2ccc([N+](=O)[O-])o2)C(=O)N1,,-0.796
CC(=O)Nc1nnc(S(N)(=O)=O)s1,inactive,
Cn1c(=O)c2[nH]cnc2n(C)c1=O,inactive,
Nc1ccc(S(=O)(=O)Nc2nccs2)cc1,inactive,
CCCC(CCC)C(=O)O,inactive,
Cc1ccc(C)c(OCCCC(C)(C)C(=O)O)c1,inactive,
Cc1ccccc1C(OCCN(C)C)c1ccccc1 (stereo not given),inactive,
NS(=O)(=O)c1cc(C(=O)O)c(NCc2ccco2)cc1Cl,inactive,
O=C(O)CCCCCCCC(=O)O,inactive,
Cc1cn([C@H]2C[C@H](N=[N+]=[N-])[C@@H](CO)O2)c(=O)[nH]c1=O,inactive,
O=C(C1CCCCC1)N1CC(=O)N2CCc3ccccc3C2C1 (stereo not given),inactive,

SMILES,outcome,"activity change, negative = cytotoxicity [%]"
COC(=O)[C@H](Cc1ccccc1)NC(=O)[C@@H](N)CC(=O)O (H-Asp-Phe-OMe),inactive,
O=C(O)CS,inactive,
OCCc1ccccc1,inactive,
Cc1ccc(O)cc1,inactive,
Nc1ccc(S(=O)(=O)c2ccc(N)cc2)cc1,inactive,
NC(N)=O,inactive,
Nc1ccc(O)c(C(=O)O)c1,inactive,
Cn1cc[nH]c1=S,inactive,
NC(=O)NC1NC(=O)NC1=O (stereo not given),inactive,
Nc1ccc(C(=O)O)cc1,inactive,
O=C1NC(=O)c2ccccc21,inactive,
N=C(N)c1ccc(OCCCCCOc2ccc(C(=N)N)cc2)cc1,,-17.3
O=NO,inactive,
O=S(=O)(O)c1ccc2cc(O)ccc2c1,inactive,
CCCN(CCC)S(=O)(=O)c1ccc(C(=O)O)cc1,inactive,
O=S(=O)(O)NC1CCCCC1,inactive,
C[C@]12C=CC(=O)C=C1CC[C@@H]1[C@@H]2[C@@H](O)C[C@@]2(C)[C@H]1CC[C@]2(O)C(=O)CO,inactive,
O=c1ccc2ccccc2o1,inactive,
Nc1ccn([C@H]2CC[C@@H](CO)O2)c(=O)n1,inactive,
NC(=O)c1ccccc1O,inactive,
